Measured values reported in publication PMC7862700, “An all-to-all approach to the identification of sequence-specific readers for epigenetic DNA modifications on cytosine”.

How the values were obtained:
Assay in all cases: DAPPL (digital affinity profiling via proximity ligation, sequencing); 10 mM Tris-HCl pH 7.5, 50 mM NaCl, 1 mM DTT, 4% glycerol, room temperature, 30 min; GST-TFs on glutathione beads, 16-mer random dsDNA library, 0.1% formaldehyde crosslink after washing; high values mean tight binding
Conditions in all cases: protein: recombinant; tags: N-terminal GST; dsDNA, one strand shown
FEV = target: T1, FEV (Homo sapiens, UniProt Q99581 1-238)
T1 sequence: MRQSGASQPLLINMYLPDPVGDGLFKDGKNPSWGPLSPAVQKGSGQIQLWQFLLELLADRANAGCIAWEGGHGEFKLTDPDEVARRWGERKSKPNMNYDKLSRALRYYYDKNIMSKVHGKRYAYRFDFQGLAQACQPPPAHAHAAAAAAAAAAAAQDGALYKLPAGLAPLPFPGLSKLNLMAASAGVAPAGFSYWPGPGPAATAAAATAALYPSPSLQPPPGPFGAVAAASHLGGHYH
Summary of the method: (§1)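 Beads coated with glutathione captured GST-fused human transcription factors that had been expressed in yeast, and the factors were then given DNA barcodes and pooled with a tag-only sample. The pools were incubated with 200 nmole of a random double-stranded 16-mer DNA library in Tris/NaCl/DTT/glycerol buffer for 30 min at room temperature, washed, crosslinked with 0.1% formaldehyde and proximity-ligated with BsaI/T4 ligase at 37 °C for 1 h. PCR amplification and Illumina NextSeq500 sequencing came last. Binding signal is each hexamer's read frequency for a factor divided by its frequency for the tag-only sample.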

ETV5 = ETV5 (Homo sapiens, UniProt P41161 1-510)
Summary of the method: as §1

SPIC = target: T2, SPIC (Homo sapiens, UniProt Q8N5J4 1-248)
T2 sequence: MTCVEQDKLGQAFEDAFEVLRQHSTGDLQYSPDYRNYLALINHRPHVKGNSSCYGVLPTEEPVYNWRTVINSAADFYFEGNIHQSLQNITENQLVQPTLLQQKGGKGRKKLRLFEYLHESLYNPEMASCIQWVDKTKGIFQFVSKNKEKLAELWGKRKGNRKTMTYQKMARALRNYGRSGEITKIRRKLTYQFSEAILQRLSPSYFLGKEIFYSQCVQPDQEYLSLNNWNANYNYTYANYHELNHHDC
Summary of the method: as §1

ELF4 = ELF4 (Homo sapiens, UniProt Q99607 1-663)
Summary of the method: as §1

ELK4 = target: T3, ELK4 (Homo sapiens, UniProt P28324-2 1-405)
T3 sequence: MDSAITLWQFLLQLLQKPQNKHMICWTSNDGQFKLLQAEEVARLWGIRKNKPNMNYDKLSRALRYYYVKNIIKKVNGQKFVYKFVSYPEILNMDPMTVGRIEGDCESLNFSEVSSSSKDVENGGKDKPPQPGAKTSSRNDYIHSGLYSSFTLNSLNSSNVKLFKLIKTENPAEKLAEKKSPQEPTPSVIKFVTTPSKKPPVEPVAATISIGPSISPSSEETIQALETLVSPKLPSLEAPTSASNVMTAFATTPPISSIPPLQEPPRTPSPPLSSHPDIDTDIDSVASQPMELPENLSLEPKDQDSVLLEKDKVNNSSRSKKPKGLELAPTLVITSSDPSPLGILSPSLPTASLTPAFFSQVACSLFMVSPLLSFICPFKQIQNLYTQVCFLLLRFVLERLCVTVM
Summary of the method: as §1

ETV2 = target: T4, ETV2 (Homo sapiens, UniProt O00321 1-342)
T4 sequence: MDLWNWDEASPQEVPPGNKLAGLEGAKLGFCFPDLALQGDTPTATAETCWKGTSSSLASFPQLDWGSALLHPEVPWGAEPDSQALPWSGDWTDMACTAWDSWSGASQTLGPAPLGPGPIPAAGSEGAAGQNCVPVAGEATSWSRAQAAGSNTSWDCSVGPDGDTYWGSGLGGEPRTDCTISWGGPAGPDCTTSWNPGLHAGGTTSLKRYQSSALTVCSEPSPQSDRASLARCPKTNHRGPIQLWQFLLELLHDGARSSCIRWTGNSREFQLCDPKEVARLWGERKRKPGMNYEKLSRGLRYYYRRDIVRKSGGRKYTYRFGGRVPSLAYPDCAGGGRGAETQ
Summary of the method: as §1

ELF3 = target: T5, ELF3 (Homo sapiens, UniProt P78545 1-371)
T5 sequence: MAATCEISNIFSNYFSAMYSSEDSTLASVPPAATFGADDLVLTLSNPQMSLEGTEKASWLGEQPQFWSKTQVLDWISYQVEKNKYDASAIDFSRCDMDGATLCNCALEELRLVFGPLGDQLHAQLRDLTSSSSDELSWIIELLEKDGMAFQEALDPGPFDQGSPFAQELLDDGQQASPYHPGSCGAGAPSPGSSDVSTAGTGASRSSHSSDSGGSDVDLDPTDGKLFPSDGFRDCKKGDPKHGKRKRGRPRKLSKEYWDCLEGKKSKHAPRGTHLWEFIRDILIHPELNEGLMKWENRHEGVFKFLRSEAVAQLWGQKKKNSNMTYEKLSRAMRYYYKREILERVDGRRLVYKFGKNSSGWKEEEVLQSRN
Summary of the method: as §1

ETV1 = ETV1 (Homo sapiens, UniProt P50549 1-477)
Summary of the method: as §1

ERF = target: T6, ERF (Homo sapiens, UniProt P50548 1-548)
T6 sequence: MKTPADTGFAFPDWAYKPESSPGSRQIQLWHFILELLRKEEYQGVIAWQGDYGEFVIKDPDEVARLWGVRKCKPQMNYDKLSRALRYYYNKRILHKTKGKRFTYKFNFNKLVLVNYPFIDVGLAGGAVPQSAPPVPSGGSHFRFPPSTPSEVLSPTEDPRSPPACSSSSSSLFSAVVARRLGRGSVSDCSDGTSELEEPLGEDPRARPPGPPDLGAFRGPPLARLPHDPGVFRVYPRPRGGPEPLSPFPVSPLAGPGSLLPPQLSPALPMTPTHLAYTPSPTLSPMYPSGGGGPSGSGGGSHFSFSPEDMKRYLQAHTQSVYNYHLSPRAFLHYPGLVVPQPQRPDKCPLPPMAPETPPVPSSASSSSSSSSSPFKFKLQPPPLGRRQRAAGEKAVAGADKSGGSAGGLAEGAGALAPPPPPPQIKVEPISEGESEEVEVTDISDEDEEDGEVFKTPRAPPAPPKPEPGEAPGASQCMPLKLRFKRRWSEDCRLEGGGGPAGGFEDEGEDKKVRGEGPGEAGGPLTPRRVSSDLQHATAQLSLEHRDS
Summary of the method: as §1

ETV3L = target: T7, ETV3L (Homo sapiens, UniProt Q6ZN32 1-361)
T7 sequence: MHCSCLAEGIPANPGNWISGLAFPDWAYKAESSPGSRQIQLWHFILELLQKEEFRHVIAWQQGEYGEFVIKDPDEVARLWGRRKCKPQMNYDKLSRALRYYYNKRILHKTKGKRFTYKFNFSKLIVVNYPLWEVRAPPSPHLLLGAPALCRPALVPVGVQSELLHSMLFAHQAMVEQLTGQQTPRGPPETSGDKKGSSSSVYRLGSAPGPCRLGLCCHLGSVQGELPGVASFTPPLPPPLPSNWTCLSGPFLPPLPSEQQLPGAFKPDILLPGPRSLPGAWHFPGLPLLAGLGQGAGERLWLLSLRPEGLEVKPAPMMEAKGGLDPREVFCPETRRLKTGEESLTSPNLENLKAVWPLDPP
Summary of the method: as §1

ETS2 = target: T8, ETS2 (Homo sapiens, UniProt P15036 1-469)
T8 sequence: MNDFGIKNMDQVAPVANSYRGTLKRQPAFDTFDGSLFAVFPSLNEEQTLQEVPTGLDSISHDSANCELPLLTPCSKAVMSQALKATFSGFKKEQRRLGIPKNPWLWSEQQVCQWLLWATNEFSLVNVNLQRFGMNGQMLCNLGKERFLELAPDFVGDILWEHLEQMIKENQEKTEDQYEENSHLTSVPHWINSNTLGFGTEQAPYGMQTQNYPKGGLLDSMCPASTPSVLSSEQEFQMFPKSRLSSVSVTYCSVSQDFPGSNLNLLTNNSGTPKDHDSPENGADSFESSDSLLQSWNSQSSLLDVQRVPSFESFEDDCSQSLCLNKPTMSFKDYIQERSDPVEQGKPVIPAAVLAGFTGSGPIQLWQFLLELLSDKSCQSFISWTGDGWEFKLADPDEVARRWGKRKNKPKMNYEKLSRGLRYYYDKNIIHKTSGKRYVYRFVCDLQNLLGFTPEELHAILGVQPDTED
Summary of the method: as §1

SPDEF = target: T9, SPDEF (Homo sapiens, UniProt O95238 1-335)
T9 sequence: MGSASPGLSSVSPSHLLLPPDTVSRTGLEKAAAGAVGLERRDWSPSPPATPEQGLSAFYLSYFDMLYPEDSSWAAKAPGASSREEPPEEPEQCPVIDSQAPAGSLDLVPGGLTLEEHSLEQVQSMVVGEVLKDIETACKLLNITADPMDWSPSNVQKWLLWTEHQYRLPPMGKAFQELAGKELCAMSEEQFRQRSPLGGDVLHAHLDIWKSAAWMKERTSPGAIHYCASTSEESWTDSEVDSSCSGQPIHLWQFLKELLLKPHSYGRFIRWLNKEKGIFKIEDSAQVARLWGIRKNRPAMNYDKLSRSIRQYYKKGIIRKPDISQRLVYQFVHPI
Summary of the method: as §1

ETV7 = target: T10, ETV7 (Homo sapiens, UniProt Q9Y603 1-341)
T10 sequence: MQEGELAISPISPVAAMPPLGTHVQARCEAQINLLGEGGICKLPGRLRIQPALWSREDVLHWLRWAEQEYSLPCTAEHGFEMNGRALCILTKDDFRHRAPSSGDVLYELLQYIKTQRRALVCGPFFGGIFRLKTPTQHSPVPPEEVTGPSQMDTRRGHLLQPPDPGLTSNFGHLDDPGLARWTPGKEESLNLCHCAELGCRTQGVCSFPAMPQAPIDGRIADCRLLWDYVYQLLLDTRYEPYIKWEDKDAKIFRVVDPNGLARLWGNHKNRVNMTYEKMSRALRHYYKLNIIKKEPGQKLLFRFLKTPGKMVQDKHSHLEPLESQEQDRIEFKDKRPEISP
Summary of the method: as §1

ELF5 = target: T11, ELF5 (Homo sapiens, UniProt Q9UKW6-2 1-255)
T11 sequence: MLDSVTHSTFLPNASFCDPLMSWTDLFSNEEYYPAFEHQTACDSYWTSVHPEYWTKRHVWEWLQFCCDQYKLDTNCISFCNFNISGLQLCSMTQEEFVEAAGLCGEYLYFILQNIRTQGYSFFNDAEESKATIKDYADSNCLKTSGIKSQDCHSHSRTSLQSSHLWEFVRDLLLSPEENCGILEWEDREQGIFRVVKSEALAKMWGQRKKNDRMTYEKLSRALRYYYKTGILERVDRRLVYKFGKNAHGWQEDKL
Summary of the method: as §1

ETV3 = target: T12, ETV3 (Homo sapiens, UniProt P41162-2 1-143)
T12 sequence: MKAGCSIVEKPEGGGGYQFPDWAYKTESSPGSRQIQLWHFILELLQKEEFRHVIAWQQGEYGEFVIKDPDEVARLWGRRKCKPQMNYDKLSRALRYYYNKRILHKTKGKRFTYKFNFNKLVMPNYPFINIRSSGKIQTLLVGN
Summary of the method: as §1

ETV6 = ETV6 (Homo sapiens, UniProt P41212 1-452)
Summary of the method: as §1

CRX = CRX (Homo sapiens, UniProt O43186 1-299)
Summary of the method: as §1

Sequence of ELF4 (Q99607 whole entry): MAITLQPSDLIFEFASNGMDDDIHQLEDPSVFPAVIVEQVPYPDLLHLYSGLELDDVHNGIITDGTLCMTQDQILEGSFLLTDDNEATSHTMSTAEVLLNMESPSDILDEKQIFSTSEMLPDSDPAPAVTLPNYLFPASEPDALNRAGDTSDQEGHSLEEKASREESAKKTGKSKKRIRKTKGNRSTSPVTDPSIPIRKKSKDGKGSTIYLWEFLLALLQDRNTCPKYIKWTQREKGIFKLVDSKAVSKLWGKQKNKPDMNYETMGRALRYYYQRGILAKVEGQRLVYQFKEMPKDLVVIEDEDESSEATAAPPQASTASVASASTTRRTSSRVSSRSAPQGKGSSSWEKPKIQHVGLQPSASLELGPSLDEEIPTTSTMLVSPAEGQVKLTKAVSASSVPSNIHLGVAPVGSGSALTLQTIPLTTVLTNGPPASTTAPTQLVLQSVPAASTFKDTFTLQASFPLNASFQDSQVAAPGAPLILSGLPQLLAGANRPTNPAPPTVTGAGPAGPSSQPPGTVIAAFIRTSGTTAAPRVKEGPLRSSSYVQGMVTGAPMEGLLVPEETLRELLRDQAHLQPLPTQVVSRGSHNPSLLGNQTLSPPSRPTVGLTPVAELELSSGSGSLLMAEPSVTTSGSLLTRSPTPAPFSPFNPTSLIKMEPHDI
Sequence of ETV5 (P41161 whole entry): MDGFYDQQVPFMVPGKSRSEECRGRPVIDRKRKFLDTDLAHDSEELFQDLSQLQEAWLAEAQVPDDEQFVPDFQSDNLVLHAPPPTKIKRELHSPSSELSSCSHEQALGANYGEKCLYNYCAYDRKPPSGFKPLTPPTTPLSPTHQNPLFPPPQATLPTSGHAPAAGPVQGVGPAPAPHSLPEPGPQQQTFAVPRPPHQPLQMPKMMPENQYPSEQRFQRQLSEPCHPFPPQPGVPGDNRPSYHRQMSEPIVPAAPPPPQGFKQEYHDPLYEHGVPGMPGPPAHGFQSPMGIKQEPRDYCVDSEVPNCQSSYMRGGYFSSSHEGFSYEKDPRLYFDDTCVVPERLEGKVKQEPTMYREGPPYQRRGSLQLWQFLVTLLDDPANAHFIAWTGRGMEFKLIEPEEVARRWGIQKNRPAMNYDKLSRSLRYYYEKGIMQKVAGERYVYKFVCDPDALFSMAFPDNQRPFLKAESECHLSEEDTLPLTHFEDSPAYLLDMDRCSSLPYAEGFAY
Sequence of ETV6 (P41212 whole entry): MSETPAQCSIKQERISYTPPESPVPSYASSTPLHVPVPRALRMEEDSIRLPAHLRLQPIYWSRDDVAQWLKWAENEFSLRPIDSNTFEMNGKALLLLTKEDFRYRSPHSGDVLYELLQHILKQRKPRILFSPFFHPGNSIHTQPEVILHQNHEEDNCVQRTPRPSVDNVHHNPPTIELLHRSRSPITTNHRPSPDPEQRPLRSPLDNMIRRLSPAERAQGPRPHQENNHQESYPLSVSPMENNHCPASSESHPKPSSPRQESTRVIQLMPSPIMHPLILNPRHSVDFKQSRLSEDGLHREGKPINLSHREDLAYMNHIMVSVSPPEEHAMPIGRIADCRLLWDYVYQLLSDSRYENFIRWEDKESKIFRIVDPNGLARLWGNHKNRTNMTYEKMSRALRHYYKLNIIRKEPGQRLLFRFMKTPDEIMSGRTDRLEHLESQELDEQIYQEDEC
Sequence of ETV1 (P50549 whole entry): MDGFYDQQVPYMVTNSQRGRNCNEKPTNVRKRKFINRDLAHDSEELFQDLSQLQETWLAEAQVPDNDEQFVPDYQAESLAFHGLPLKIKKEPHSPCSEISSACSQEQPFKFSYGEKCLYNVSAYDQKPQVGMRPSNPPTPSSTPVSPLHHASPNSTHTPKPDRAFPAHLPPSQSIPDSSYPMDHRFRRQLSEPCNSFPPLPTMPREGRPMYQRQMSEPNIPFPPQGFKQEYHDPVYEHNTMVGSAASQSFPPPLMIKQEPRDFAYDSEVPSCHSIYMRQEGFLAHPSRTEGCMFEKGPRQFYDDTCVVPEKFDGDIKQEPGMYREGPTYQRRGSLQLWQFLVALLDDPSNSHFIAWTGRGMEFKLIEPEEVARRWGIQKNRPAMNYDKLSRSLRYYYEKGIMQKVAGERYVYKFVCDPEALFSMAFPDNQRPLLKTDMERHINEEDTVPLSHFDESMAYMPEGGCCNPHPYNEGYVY
Sequence of CRX (O43186 whole entry): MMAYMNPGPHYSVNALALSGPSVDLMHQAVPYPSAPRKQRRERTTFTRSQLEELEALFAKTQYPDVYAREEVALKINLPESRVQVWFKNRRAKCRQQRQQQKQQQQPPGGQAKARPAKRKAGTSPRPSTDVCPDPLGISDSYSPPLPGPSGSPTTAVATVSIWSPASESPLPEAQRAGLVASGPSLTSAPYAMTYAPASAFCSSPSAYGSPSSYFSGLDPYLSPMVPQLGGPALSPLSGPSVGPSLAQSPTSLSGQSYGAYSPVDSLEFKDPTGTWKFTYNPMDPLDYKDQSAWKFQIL

Row | Sequence | binding signal (FEV) | binding signal (ETV5) | binding signal (SPIC) | binding signal (ELF4) | binding signal (ELK4) | binding signal (ETV2) | binding signal (ELF3) | binding signal (ETV1) | binding signal (ERF) | binding signal (ETV3L) | binding signal (ETS2) | binding signal (SPDEF) | binding signal (ETV7) | binding signal (ELF5) | binding signal (ETV3) | binding signal (ETV6) | binding signal (CRX)
1 | CCCACA | 1.17 fold enrichment (6-mer frequency, TF over GST control) | 1.14 fold enrichment (6-mer frequency, TF over GST control) | 1.2 fold enrichment (6-mer frequency, TF over GST control) | 1.15 fold enrichment (6-mer frequency, TF over GST control) | 1.1 fold enrichment (6-mer frequency, TF over GST control) | 1.1 fold enrichment (6-mer frequency, TF over GST control) | 1.14 fold enrichment (6-mer frequency, TF over GST control) | 1.07 fold enrichment (6-mer frequency, TF over GST control) | 1.12 fold enrichment (6-mer frequency, TF over GST control) | 1.1 fold enrichment (6-mer frequency, TF over GST control) | 1.13 fold enrichment (6-mer frequency, TF over GST control) | 1.22 fold enrichment (6-mer frequency, TF over GST control) | 1.05 fold enrichment (6-mer frequency, TF over GST control) | 1.13 fold enrichment (6-mer frequency, TF over GST control) | 1.1 fold enrichment (6-mer frequency, TF over GST control) | 1.14 fold enrichment (6-mer frequency, TF over GST control) | –
2 | TGCAAT | 1.2 fold enrichment (6-mer frequency, TF over GST control) | 1.21 fold enrichment (6-mer frequency, TF over GST control) | 1.14 fold enrichment (6-mer frequency, TF over GST control) | 1.2 fold enrichment (6-mer frequency, TF over GST control) | 1.28 fold enrichment (6-mer frequency, TF over GST control) | 1.04 fold enrichment (6-mer frequency, TF over GST control) | 1.24 fold enrichment (6-mer frequency, TF over GST control) | 1.26 fold enrichment (6-mer frequency, TF over GST control) | 1.14 fold enrichment (6-mer frequency, TF over GST control) | 1.12 fold enrichment (6-mer frequency, TF over GST control) | 1.15 fold enrichment (6-mer frequency, TF over GST control) | 1.15 fold enrichment (6-mer frequency, TF over GST control) | 1.2 fold enrichment (6-mer frequency, TF over GST control) | 1.1 fold enrichment (6-mer frequency, TF over GST control) | 1.15 fold enrichment (6-mer frequency, TF over GST control) | 1.17 fold enrichment (6-mer frequency, TF over GST control) | 1.03 fold enrichment (6-mer frequency, TF over GST control)
